Our source for the cytotoxicity call values is the antibiotic and cytotoxicity screens of Wong et al. (2023).

The campaign covered roughly 39,000 compounds. About 3,300 (8.5%) were called active. This excerpt belongs to a sample that is enriched for actives.

In the assay the test system is HepG2. The assay can be described thus: cytotoxicity call (relative viability < 0.9). The following applies: 10 µM.
For the compound `COCc1cc(C)nc(N)c1C#N`, the cytotoxicity call is “inactive”.

As for `c1ccc(-c2nc(-c3cccs3)[nH]c2-c2ccccc2)cc1`, the cytotoxicity call was “inactive”.

For `C[C@@H]1CN([C@@H](C)CO)C(=O)c2cc(-c3ccc(C(=O)N(C)C)cc3)cnc2O[C@H]1CN(C)C(=O)CN(C)C`, the cytotoxicity call was “inactive”.

For `C[C@@H]1CCCCO[C@H](CN(C)S(C)(=O)=O)[C@@H](C)CN([C@H](C)CO)C(=O)c2cc(NS(=O)(=O)c3cn(C)cn3)ccc2O1`, the cytotoxicity call is “inactive”.

Take `CC(C)(C)[S@@](=O)N1Cc2cc(C(=O)N[C@H]3CCN(Cc4ccccc4)C3)nc(-c3cccc(-c4cccnc4)c3)c2[C@H]1CCO`: the cytotoxicity call is “inactive”.

In the case of `Cc1noc(C)c1S(=O)(=O)N(C)C[C@@H]1Oc2ccc(NC(=O)CCCN(C)C)cc2CC(=O)N([C@@H](C)CO)C[C@H]1C`, the cytotoxicity call was “inactive”.

Take `C[C@H]1CN([C@@H](C)CO)C(=O)c2cccc(NC(=O)C3CCCCC3)c2O[C@@H]1CN(C)Cc1ccc(C(=O)Nc2ccccc2N)cc1`: the cytotoxicity call was “inactive”.

For the compound `Cc1cc(C(=O)Nc2cccc3c2O[C@H](CN(C)Cc2ccc4c(c2)OCO4)[C@@H](C)CN([C@H](C)CO)C3=O)n(C)n1`, the cytotoxicity call was “inactive”.

With `C[C@H](CO)N1C[C@H](C)[C@H](CN(C)C(=O)NC2CCCCC2)Oc2c(NC(=O)C3CCOCC3)cccc2C1=O`, the cytotoxicity call was “inactive”.

In the case of `C[C@H](CO)N1C[C@H](C)[C@H](CN(C)Cc2ccc3c(c2)OCO3)OCCCC[C@H](C)Oc2ccc(NS(=O)(=O)c3ccc(Cl)cc3)cc2C1=O`, the cytotoxicity call was “inactive”.

As to `Cn1cc(-c2cc3c(N4CCN(c5ncc([C@@](C)(N)c6ccc(F)cc6)cn5)CC4)ncnn3c2)cn1`, the cytotoxicity call is “active”.

On to `COc1ccc(CN(C)C[C@H]2OCCCC[C@H](C)Oc3ccc(NS(=O)(=O)c4ccc(OC)cc4)cc3C(=O)N([C@@H](C)CO)C[C@@H]2C)cc1`, for which the cytotoxicity call is “inactive”.

For `C[C@@H]1CN([C@@H](C)CO)C(=O)c2cccc(NC(=O)C3CCCCC3)c2O[C@H]1CN(C)Cc1ccc(Cl)c(Cl)c1`, the cytotoxicity call is “inactive”.

For `COc1ccc2c(=O)cc(-c3ccccc3)oc2c1OC`, the cytotoxicity call is “inactive”.

As for `Oc1cccc(O)c1`, the cytotoxicity call is “inactive”.

As to `COc1cccc(C#Cc2ccc3c(c2)O[C@H](CN(C)C(=O)c2ccccn2)[C@@H](C)CN([C@H](C)CO)S3(=O)=O)c1`, the cytotoxicity call is “inactive”.

Consider `C[C@H]1CCCCO[C@H](CN(C)Cc2ccc3c(c2)OCO3)[C@@H](C)CN([C@@H](C)CO)C(=O)c2cc(NC(=O)CCC(F)(F)F)ccc2O1`, for which the cytotoxicity call was “inactive”.

For `COc1cccc(C(=O)Nc2ccc3c(c2)C(=O)N(C)[C@@H]2CC[C@H](CC(=O)NCC(F)(F)F)O[C@@H]2CO3)c1`, the cytotoxicity call is “active”.

`C[C@@H]1CCCCO[C@@H](CN(C)Cc2ccc3c(c2)OCO3)[C@H](C)CN([C@@H](C)CO)C(=O)c2cc(NC(=O)Nc3ccc(C(F)(F)F)cc3)ccc2O1`: the cytotoxicity call is “active”.

On to `Cc1noc(C)c1NC(=O)Nc1cccc2c1O[C@@H](CN(C)Cc1ccc(Cl)c(Cl)c1)[C@@H](C)CN([C@H](C)CO)C2=O`, for which the cytotoxicity call was “inactive”.

Regarding `C[C@H]1CCCCO[C@H](CN(C)C(=O)Nc2ccc(F)cc2)[C@@H](C)CN([C@@H](C)CO)C(=O)c2cc(NS(=O)(=O)c3ccccc3)ccc2O1`, the cytotoxicity call was “inactive”.

For `CC(=O)c1ccn[nH]1`, the cytotoxicity call is “inactive”.

With `CCCCCCCCCCCCCCCCCCCCCCCCCCCCO`, the cytotoxicity call is “inactive”.

On to `C[C@H]1CN([C@@H](C)CO)C(=O)Cc2cc(NC(=O)Nc3ccc(C(F)(F)F)cc3)ccc2O[C@@H]1CN(C)Cc1ccncc1`, for which the cytotoxicity call is “active”.

For the compound `C[C@@H]1CN([C@@H](C)CO)C(=O)c2cccc(NC(=O)Nc3ccccc3)c2O[C@H]1CN(C)Cc1ccc(C(=O)Nc2ccccc2N)cc1`, the cytotoxicity call was “inactive”.

For `C[C@@H]1CN([C@@H](C)CO)C(=O)c2cc(NC(=O)CCCCCC(=O)Nc3ccccc3N)ccc2O[C@@H]1CN(C)Cc1ccc(C(F)(F)F)cc1`, the cytotoxicity call is “inactive”.

In the case of `COc1ccccc1CNC(=O)C[C@H]1C[C@@H]2c3cc(NS(=O)(=O)c4ccc(F)cc4)ccc3O[C@@H]2[C@@H](CO)O1`, the cytotoxicity call is “inactive”.

`Cc1noc(C)c1NC(=O)Nc1ccc2c(c1)C(=O)N([C@H](C)CO)C[C@H](C)[C@H](CN(C)Cc1ccc(C(=O)Nc3ccccc3N)cc1)OCCCC[C@@H](C)O2`: the cytotoxicity call was “inactive”.

`Cc1noc(C)c1S(=O)(=O)N(C)C[C@@H]1OCCCC[C@@H](C)Oc2ccc(NC(=O)Nc3ccc(C(F)(F)F)cc3)cc2C(=O)N([C@H](C)CO)C[C@@H]1C`: the cytotoxicity call is “inactive”.

Turning to `COc1ccc(S(=O)(=O)Nc2ccc3c(c2)CC(=O)N([C@H](C)CO)C[C@H](C)[C@H](CN(C)Cc2ccc(Oc4ccccc4)cc2)O3)cc1`, the cytotoxicity call is “active”.

With `COc1ccc(NC(=O)Nc2ccc3c(c2)CC(=O)N([C@@H](C)CO)C[C@H](C)[C@@H](CN(C)C(=O)Nc2ccc(C(F)(F)F)cc2)O3)cc1`, the cytotoxicity call is “inactive”.

As to `C[C@@H]1CN([C@@H](C)CO)C(=O)c2cc(NC(=O)Nc3ccc(C(F)(F)F)cc3)ccc2O[C@@H]1CN(C)C(=O)NC1CCCCC1`, the cytotoxicity call is “active”.

Take `COc1oc(C(=O)NC2CCCCC2)c(-c2ccc(Cl)cc2)c1S(=O)(=O)c1ccc(Br)cc1`: the cytotoxicity call was “inactive”.

As to `Cc1noc(C)c1NC(=O)Nc1ccc2c(c1)C(=O)N([C@H](C)CO)C[C@@H](C)[C@@H](CN(C)Cc1ccc(C(F)(F)F)cc1)OCCCC[C@@H](C)O2`, the cytotoxicity call was “inactive”.

With `COc1cc2nc(N3CCCN(Cc4ccccc4)CC3)nc(NC3CCN(Cc4ccccc4)CC3)c2cc1OC`, the cytotoxicity call was “active”.

Regarding `C[C@@H]1CN([C@H](C)CO)C(=O)c2cc(NC(=O)Nc3ccc(C(F)(F)F)cc3)ccc2O[C@H]1CN(C)S(=O)(=O)c1ccc(F)cc1`, the cytotoxicity call is “active”.

For the compound `Cc1ccc(S(=O)(=O)N(C)C[C@@H]2Oc3ncc(C#CCC(C)C)cc3C(=O)N([C@@H](C)CO)C[C@H]2C)cc1`, the cytotoxicity call is “active”.

Turning to `COc1ccc(CN(C)C[C@@H]2OCCCC[C@H](C)Oc3ccc(NC(=O)Nc4ccc5c(c4)OCO5)cc3C(=O)N([C@H](C)CO)C[C@@H]2C)cc1`, the cytotoxicity call was “inactive”.

Take `C[C@@H]1CN([C@H](C)CO)C(=O)c2cc(NC(=O)C3CCCCC3)ccc2O[C@@H](C)CCCCO[C@H]1CN(C)C(=O)Nc1ccc2c(c1)OCO2`: the cytotoxicity call was “inactive”.

As for `C[C@H](NC(=O)[C@@H]1CCCC[C@H]1C(=O)O)c1ccccc1.C[C@H](NC(=O)[C@H]1CCCC[C@H]1C(=O)O)c1ccccc1`, the cytotoxicity call is “inactive”.
